In PubChem BioAssay (Tox21):
Results filed as inconclusive are left out. Active and inactive are the calls of the source. The call rests on the fitted dose curve; in most records, active means well fitted cell-killing curve with a large enough effect in the repeat runs; inconclusive means weak or mixed curves, or effect the other way; inactive means flat fitted curve, though single readings scatter.

Assay: qHTS RealTime-Glo MT Cell Viability Assay in HEK293 cells - 8 hour (AID 1224887); further: top concentration of the series differs between compounds; nearly all actives have a fitted effect of over 50% in size
Settings: RealTime-Glo luminescence; series mostly up to 76.8 µM; activity change, negative = cytotoxicity: at the top concentration
Text: U.S. Tox21 Program National Center for Advancing Translational Sciences [NCATS] NIH Chemical Genomics Center [NCGC] U.S. Environmental Protection Agency [EPA] National Institutes of Environmental Health Sciences [NIEHS] National Toxicology Program [NTP] U.S. Food and Drug Administration [FDA] Tox21 Assay Overview: Measure of cell viability is critical in the cell-base assay. Analysis of cell viability is necessary for the characterization of cell responses to cytotoxic drugs and environmental stress. A RealTime-Glo MT Cell Viability Assay to monitor cell viability in real time of continues cell culture during 40 hours of compound treatment was used to screen Tox21 10K library compounds in Hek293 cells. The RealTime-Glo MT Cell Viability Assay is a nonlytic, homogeneous, bioluminescent method to measure cell viability in real time using a simple, plate-based method. The assay involves adding NanoLuc luciferase and a cell-permeant prosubstrate to cells in culture. Viable cells reduce the proprietary prosubstrate to generate a substrate for NanoLuc luciferase. This substrate diffuses from cells into the surrounding culture medium, where it is rapidly used by the NanoLuc Enzyme to produce a luminescent signal. The signal correlates with the number of viable cells, making the assay well suited for cytotoxicity studies.
Tox21 Assay Protocol Summary: The mixture of Hek293 cell suspension and reagents were dispensed at 600cells/6 ul/well in 1536-well tissue culture treated black solid bottom plates using a Multidrop dispenser. After the assay plates were incubated at a 37 C/5% CO2 incubator for 5 hours, 23 nL of compounds dissolved in DMSO, positive and negative controls was transferred to the assay plate by a pintool work station. The plates were incubated at 37 C for 40 hours. The luminescence intensity were measured at 0h, 8h, 16h, 24h, 32h and 40h time points using ViewLux plate reader during compound treatment.
On the % scale 0 is the no-effect control and ±100 the full control effect.

Structure (SMILES) | activity change, negative = cytotoxicity
CCCCC[Si](OCC)(OCC)OCC | -24.2% (inactive)
O=S1(=O)CCCC1 | 3.31% (inactive)
CCC1Nc2cc(Cl)c(S(N)(=O)=O)cc2S(=O)(=O)N1 (stereo not given) | -1.93% [at 35.3 µM] (inactive)
O=C1NC2NC(=O)NC2N1 (stereo not given) | 10.6% (inactive)
CCC(O)C(C)(C)C (stereo not given) | -0.496% (inactive)
CN(C)CCCNCCC#N | 9.35% (inactive)
CCOC(=O)C(=O)c1csc(NC=O)n1 | -2.77% [at 35.3 µM] (inactive)
CCCO | 8.28% (inactive)
CC(C)CCC(=O)CCC(C)C | 10.2% (inactive)
COc1ccc(OC)c(NC(=O)CC(C)=O)c1 | 7.98% (inactive)
CCOC(=O)CCc1ccccc1 | 1.14% (inactive)
CC(C)(C)NCCO | 5.31% (inactive)
Nc1ccc(S(=O)(=O)NC(=O)c2ccccc2)cc1 | -4.2% [at 35.3 µM] (inactive)
COc1ccc(NS(=O)(=O)c2ccc(N)cc2)nn1 | 0.156% [at 35.3 µM] (inactive)
CC(C)CCCCCCOC(=O)C1CCCCC1C(=O)OCCCCCCC(C)C (stereo not given) | -6.17% (inactive)
C=CCOCC(CO)(COCC=C)COCC=C | -0.633% [at 35.3 µM] (inactive)
CC1=NN(c2ccc(S(=O)(=O)O)cc2)C(=O)C1N=Nc1ccccc1 (stereo not given) | -20.5% (inactive)
O=C(CN1CCN(Cc2ccc3c(c2)OCO3)CC1)N1c2ccccc2Sc2ccccc21 | -10% [at 35.3 µM] (inactive)
Cc1ccc2c(c1)c1c3n2CCNC3CCC1 (stereo not given) | 4.07% [at 35.3 µM] (inactive)
CCC(CO)CO | 13.6% (inactive)

Structure (SMILES) | activity change, negative = cytotoxicity
CCCCC(CC)CNC(=O)CC(C)OC(=O)CCC(=O)O (stereo not given) | 1.62% [at 35.3 µM] (inactive)
Nc1c(NC/C=C\COc2cc(CN3CCCCC3)ccn2)c(=O)c1=O | 1.9% [at 15.8 µM] (inactive)
Cc1ccccc1C | 19% (inactive)
CN[C@@H]1[C@H](O)[C@H](NC)[C@H]2O[C@@]3(O)C(=O)C[C@@H](C)O[C@H]3O[C@@H]2[C@H]1O | 0.238% [at 35.3 µM] (inactive)
CCCCC(CC)C(=O)OC(C)C (stereo not given) | 0.611% (inactive)
CC(=O)OC[C@H]1O[C@@H](OC(C)=O)[C@H](OC(C)=O)[C@@H]1OC(C)=O | 5.89% [at 35.3 µM] (inactive)
CCC1COC(=O)O1 (stereo not given) | 1.95% (inactive)
CCCCCC1Nc2cc(C(F)(F)F)c(S(N)(=O)=O)cc2S(=O)(=O)N1 (stereo not given) | -0.169% [at 35.3 µM] (inactive)
CCC(=O)OCCC(C)CCC=C(C)C (stereo not given) | -9.53% (inactive)
Cc1ccc(C(=O)C(=O)O)cc1C | -14.9% [at 35.3 µM] (inactive)
CC(=O)c1ccc(OCC(=O)N2CCCCC2)cc1 | -0.324% [at 35.3 µM] (inactive)
CC(=O)OCCCc1ccccc1 | 7.01% (inactive)
CCCC(C)CC (stereo not given) | 3.39% (inactive)
N#CCCOCCOCCC#N | 16.7% (inactive)
CCCCC(=O)N(C)C | -2.32% (inactive)
CCOC(=O)CC#N | 0.626% (inactive)
CCCCCC1CCCC(=O)O1 (stereo not given) | 12.3% (inactive)
CCCCC/C=C/CC(=O)OC | 3.14% (inactive)
Nc1ccnc(=O)[nH]1 | 4.22% (inactive)
CC(C)(c1ccc(Oc2ccc3c(c2)C(=O)OC3=O)cc1)c1ccc(Oc2ccc3c(c2)C(=O)OC3=O)cc1 | 9.9% (inactive)
